# Pf growth 48h = inhibits P. falciparum growth in the first generation, 48 h; P. falciparum luciferase growth in erythrocytes, 48 h; Potency, µM (doses to about 28.7 µM), for inactives: top-dose activity change, negative = inhibition, hits mostly inhibitors; actives 5.9% (n = 310,000); note: % is set by controls: 0 for no effect and ±100 for the full control effect
#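 Firefly luciferase activity from engineered P. falciparum reports growth; inhibitors lower the luminescent signal. Cultures contained 2% hematocrit erythrocytes at 0.1% final parasitemia.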
# Sm TGR block = S. mansoni TGR enzyme inhibition | Potency, µM (series often up to 114 µM), for inactives: at the top dose activity change, negative = inhibition, actives largely listed as inhibitors | actives 3% (n = 360,000) | purified TGR, DTNB reduction, TNB absorbance 405 nm | AID 485364 | Q962Y6; note: % is set by controls: 0 for no effect and ±100 for the full control effect; nearly all actives have a fitted effect of over 60% in size
#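 TGR 20 nM + NADPH 100 uM (dispensed conc.), cpd preinc 15 min RT; start with NADPH (500 uM addition) then DTNB (15 mM addition). Kinetic TNB absorbance, 405 nm filter. Four-parameter Hill fit across titration.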
# Pf growth 96h = P. falciparum growth inhibition at 96 hour, primary screen for plastid delayed-death inhibitors. P. falciparum luciferase reporter growth, 96 h. Potency, µM (series often up to 28.7 µM), for the others: at the highest dose activity change, negative = inhibition, most hits filed as inhibitors. actives 6.9% (n = 320,000). AID 504834; note: % is set by controls: 0 for no effect and ±100 for the full control effect
#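 Compounds incubated with erythrocytes infected by luciferase-expressing P. falciparum (2% hematocrit, 0.05% parasitemia final) for 96 hours, 37 C in 5% CO2. Growth inhibition scored as decreased luciferase luminescence.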
# AMA1-RON2 inh = AMA1-RON2 (P. falciparum) interaction inhibition | actives 0.2% (n = 360,000) | AID 720542 | AlphaScreen AMA1-biotinylated RON2 peptide binding | Potency, µM (doses to about 58.2 µM), for the others: at the highest dose activity change, negative = inhibition, actives largely listed as inhibitors;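 note: 0% = vehicle wells and -100% = peptide control; nearly all actives have a fitted effect of over 45% in size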
#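 AMA1 (3D7) with his tag at 25 nM final met compounds first, then biotinylated RON2 peptide at 25 nM; detection used donor plus acceptor beads, 10 µg/mL apiece, read by AlphaScreen after 30 min at room temperature.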
# NS1 function inh = blocks influenza NS1 protein function; Potency, µM (titrated, usually from 46.1 µM), inactives show at the top dose activity, positive = more growth; actives 0.4% (n = 270,000); AID 2326; calls by dose curve; note: actives are rising curves; nearly all actives have a fitted effect of over 50% in size
#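 Read-out: OD600 growth recovery of NS1-expressing budding yeast. Cells grown overnight at 30C in -URA glucose medium, washed, resuspended and diluted 1:100 in 2% galactose assay medium, pH 6.0. Same strain lacking NS1 served as positive control.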
# * marks the source's active call; other numbers are inactive results; u = inconclusive; x = not tested or not shown; [ ] = dose if it differs, or a comment. In the library only some 11% were active in any assay of this set; here they are far more common. Unless noted, calls come from the whole dose curve; as a rule, active = well fitted curve in the direction sought with a large enough effect; inconclusive = small, poorly fitted or top-dose-only effect, or another doubt; inactive = no such curve, though single readings can be large; an effect the other way counts as inactive or inconclusive. Potency is the fitted concentration of half-maximal effect.
SMILES,Pf growth 48h,Sm TGR block,Pf growth 96h,AMA1-RON2 inh,NS1 function inh
O=C1CN(c2nc3ccccc3n3cnnc23)CC(=O)N1CCc1ccccc1,3%,32µM*,u,-4%,-35%
CCOc1ccccc1NC(=O)COC(=O)C1CC(=O)N(c2c(C)cccc2C)C1 (centres undefined),0%,2%,38%,1%,5%
O=C(CCS(=O)(=O)c1cc(Br)cc2c1N(C(=O)C1CC1)CC2)Nc1ccc(F)cc1,x,7%,x,x,x
C[n+]1c(-c2ccccc2)cc(-c2ccc(O)cc2)cc1-c1ccccc1,u,-16%,2.1µM*,0%,x
COc1ccc(-c2cc(C)no2)cc1S(=O)(=O)NCc1ccco1,x,32µM*,x,x,x
CCOC(=O)C1(Cc2ccc(OC)cc2)CCN(C(=O)Cn2cnnn2)CC1,2%,-33%,1.9µM*,15%,-5%
Cc1cc(C(=O)COC(=O)c2ccc3c(c2)NC(=O)CS3)c(C)n1CCc1ccc(Cl)cc1,44%,x,1%,1%,10%
CS(=O)(=O)N(CC(=O)Nc1ccccc1C(=O)N1CCOCC1)c1ccccc1,0%,37%,26%,0%,1%
O=C(O)CSc1nnc(-c2cccs2)n1-c1ccc(Cl)cc1,-5%,4%,x,1%,u
CCC(C)c1ccccc1NC(=O)c1cc2cccc([N+](=O)[O-])c2[nH]1 (centres undefined),u,0%,2.9µM*,-14%,-87%
O=C(C[C@@H]1C[C@H]2c3cc(NC(=O)NC4CCCCC4)ccc3O[C@H]2[C@H](CO)O1)NC1CCCCC1,x,x,x,0%,x
CCOC(=O)C(=O)N1CCN(c2nc(-c3ccc(Cl)cc3)cs2)CC1,13%,8%,4.7µM*,12%,-48%
O=C(COc1ccc(Nc2ccccc2)cc1)Nc1ccncc1,-6%,45µM*,0%,u,x
CCOC(=O)c1cc2[nH]c3ccccc3c2[n+](-c2ccc([N+](=O)[O-])cc2)c1N,3.7µM*,1%,u,0%[2.32 µM],-2%
CCOC(=O)c1ccc2c(c1)sc1nc(-c3ccc(OCC)cc3)cn12,x,9%,x,x,x
COCCNC(=O)Cn1nc(Cc2ccncc2)c2ccccc2c1=O,15%,0%,11%,0%,8%
Cc1ccccc1CN(C)C(=O)COC(=O)c1ccc2[nH]c(C)c(C)c2c1,x,x,x,-3%,x
C=CCn1c(SCC(=O)Nc2c(C)n(C)n(-c3ccccc3)c2=O)nnc1-c1cccnc1,x,x,x,-11%,x
COc1ccc(Cl)cc1NC(=O)c1cc2c(=O)n3ccccc3nc2s1,x,7%,x,x,x
O=C(c1cc2ccccc2cc1O)N1CCN(c2ccc([N+](=O)[O-])cc2)CC1,6.6µM*,1%,u,-17%,x
Cc1ccc(CNC(=O)C(=O)NCCC2CCCCN2S(=O)(=O)c2cccs2)cc1 (centres undefined),u,-17%,u,7%,x
CCOc1ccc(N2C(=O)C3CC(C)=C(C)CC3C2=O)c([N+](=O)[O-])c1 (centres undefined),1%,20µM*,u,-8%,6%
COC(=O)C1=C(c2ccccc2OCc2ccccc2)C[C@@H]2CC[C@H]1N2C,x,x,x,0%,x
COc1ccc(NS(=O)(=O)c2cccc(C(=O)N3CCN(C/C=C/c4ccccc4)CC3)c2)cc1,x,x,x,102%,x
CCOC(=O)C1(C)/C(=N/Nc2cccc(Cl)c2)C(=O)C(=O)N1c1ccccc1 (centres undefined),40%,0%,-7%,4%,-23%
SMILES,Pf growth 48h,Sm TGR block,Pf growth 96h,AMA1-RON2 inh,NS1 function inh
COc1ccc(S(=O)(=O)NCc2ccccn2)c(C)c1C,3%,-15%,7%,3%,5%
O=C(C[n+]1cc(-c2ccc(F)cc2)n2c1CCC2)c1cccs1,8.3µM*,4%,u,1%,1%
COc1ccc(C)cc1NC(=O)C(Sc1nnc(-c2ccncc2)n1-c1ccc(Cl)cc1)c1ccccc1 (centres undefined),u,-3%,10µM*,-30%,u
COc1ccc(-n2ncc(Cl)c(Cl)c2=O)cc1,11%,u,34%,-2%,x
CCC(C)(C)n1nnnc1C(c1ccc(OC)c(OC)c1)N1CCN(c2ccc(F)cc2)CC1 (centres undefined),13µM*,-16%,x,-13%,-12%
C[C@@H]1C[C@H](O)c2cc(Cl)ccc2N1,-16%,40µM*,4%,-4%,4%
C[C@]12O[C@H](C[C@]1(O)CO)n1c3ccccc3c3c4c(c5c6ccccc6n2c5c31)CNC4=O,0.17µM*,x,0.15µM*,x,x
C/C=C/c1ccc(OCC(=O)Nc2cc(OC)c(OC)c(OC)c2)c(OC)c1,-16%,-12%,u,-8%,x
COc1ccc(Nc2ccc3c(c2)=NC2(CCCCC2)[N+]=3[O-])cc1,12µM*,-22%,u,-26%,-60%
C/C(CC(=O)Nc1ccccc1C#N)=N\NC(=O)c1ccncc1,-19%,-12%,23%,84%,2%
CN(C)[C@@H]1C(=O)C(C(N)=O)=C(O)[C@@]2(O)C(=O)C3=C(O)c4c(O)cccc4[C@@](C)(O)C3C[C@@H]12 (some centres undefined),7.4µM*,-21%,2.1µM*,u,x
Cn1cc(C[C@H](NC(=O)OC(C)(C)C)C(=O)N[C@H](CO)Cc2ccccc2)c2ccccc21,x,x,x,-2%,x
CCCN1/C(=C(\C#N)C2=NS(=O)(=O)c3ccccc32)N(C)c2ccccc21,x,x,x,-9%,x
COc1ccccc1CNC(=O)C(=O)NCCC1CCCCN1S(=O)(=O)c1ccc(C)cc1 (centres undefined),12µM*,-2%,u,-22%,x
CC(C)N(Cc1ccccc1)C(=O)Cn1ncc2c3ccccc3n(Cc3ccccc3)c2c1=O,x,3%,x,x,x
CCCS(=O)(=O)c1nc(S(=O)(=O)c2ccc(C)cc2)c(N2CCCC2)s1,12µM*,-2%,x,-4%,4%
Cc1cccc(C)c1NC(=O)C1CCCN1S(=O)(=O)c1cccc2nsnc12 (centres undefined),x,-3%,x,x,x
CCCn1c(=O)c2ccccc2n2c(SCc3c(C(=O)OCC)oc4ccccc34)nnc12,u,18%,-7%,-10%,-2%
Fc1ccccc1N1CCN(CCCc2ccccc2)CC1,0%,-3%,12µM*,-6%,1%
COc1cccc(CN(C)C(=O)CC2C(=O)NCCN2C2Cc3ccccc3C2)c1 (centres undefined),1%,-28%,-12%,-4%,-11%
O=C(c1ccccc1)N1CCCCC1CCN1CCCCC1 (centres undefined),x,-11%,x,x,x
COc1ccccc1NS(=O)(=O)c1cccc(C(=O)N2CCN(C/C=C/c3ccccc3)CC2)c1,5.9µM*,-19%,8.3µM*,14%,-4%
COC(=O)C1=C(C)NC(=O)/C1=C\c1ccc2c(c1)OCO2,u,35µM*,u,6%,-6%
O=C(O)CC12CC3CC(C1)CC(n1ncc(NCc4ccc5c(c4)OCO5)c(Cl)c1=O)(C3)C2,-12%,u,-12%,x,x
